# According to publication PMC7862700, “An all-to-all approach to the identification of sequence-specific readers for epigenetic DNA modifications on cytosine”:
# What was measured:
# Experiment in all cases: DAPPL (digital affinity profiling via proximity ligation, sequencing); 10 mM Tris-HCl pH 7.5, 50 mM NaCl, 1 mM DTT, 4% glycerol, room temperature, 30 min; GST-TFs on glutathione beads, 16-mer random dsDNA library, 0.1% formaldehyde crosslink after washing; high values mean tight binding
# [1] = target: T1, FLI1 (Homo sapiens, UniProt Q01543 1-452); conditions: protein: recombinant; tags: N-terminal GST; dsDNA, one strand shown
# T1 sequence: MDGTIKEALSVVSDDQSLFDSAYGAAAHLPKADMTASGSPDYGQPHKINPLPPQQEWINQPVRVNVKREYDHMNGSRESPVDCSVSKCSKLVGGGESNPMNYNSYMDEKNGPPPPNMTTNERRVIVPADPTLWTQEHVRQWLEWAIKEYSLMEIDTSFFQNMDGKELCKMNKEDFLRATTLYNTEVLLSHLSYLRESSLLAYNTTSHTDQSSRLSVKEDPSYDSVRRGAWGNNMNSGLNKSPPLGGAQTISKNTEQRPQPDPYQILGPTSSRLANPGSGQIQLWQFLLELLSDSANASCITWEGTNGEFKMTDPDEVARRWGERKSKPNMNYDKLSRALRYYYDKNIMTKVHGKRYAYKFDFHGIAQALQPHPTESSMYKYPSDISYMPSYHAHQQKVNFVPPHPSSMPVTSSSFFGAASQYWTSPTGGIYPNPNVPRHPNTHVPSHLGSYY
# How it was run: (§1)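 A tag-only sample was pooled with DNA-barcoded human transcription factors that had been expressed in yeast as GST fusions and captured on glutathione beads. The pools were incubated for 30 min at room temperature with 200 nmole of a random double-stranded 16-mer DNA library in Tris/NaCl/DTT/glycerol buffer, then washed, crosslinked with 0.1% formaldehyde, proximity-ligated (BsaI/T4 ligase, 1 h, 37 °C), PCR-amplified and sequenced on an Illumina NextSeq500. Binding signal is each hexamer's read frequency for a factor divided by its frequency for the tag-only sample.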
# [2] = target: T2, ELK1 (Homo sapiens, UniProt P19419 1-428); conditions: protein: recombinant; tags: N-terminal GST; dsDNA, one strand shown
# T2 sequence: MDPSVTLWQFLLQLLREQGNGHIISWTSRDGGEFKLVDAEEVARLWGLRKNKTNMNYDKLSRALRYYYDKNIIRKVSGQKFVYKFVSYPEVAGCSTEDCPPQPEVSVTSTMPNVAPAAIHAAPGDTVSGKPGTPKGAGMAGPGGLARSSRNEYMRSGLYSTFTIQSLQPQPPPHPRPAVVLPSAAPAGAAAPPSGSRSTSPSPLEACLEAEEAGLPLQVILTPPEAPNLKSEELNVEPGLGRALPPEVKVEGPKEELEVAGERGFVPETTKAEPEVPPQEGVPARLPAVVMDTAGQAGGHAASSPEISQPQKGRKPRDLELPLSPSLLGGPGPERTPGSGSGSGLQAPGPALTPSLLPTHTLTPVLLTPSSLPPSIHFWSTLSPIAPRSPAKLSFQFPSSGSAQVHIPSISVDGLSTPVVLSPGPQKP
# How it was run: as §1
# [3] = target: T3, GABPA (Homo sapiens, UniProt Q06546 1-454); conditions: protein: recombinant; tags: N-terminal GST; dsDNA, one strand shown
# T3 sequence: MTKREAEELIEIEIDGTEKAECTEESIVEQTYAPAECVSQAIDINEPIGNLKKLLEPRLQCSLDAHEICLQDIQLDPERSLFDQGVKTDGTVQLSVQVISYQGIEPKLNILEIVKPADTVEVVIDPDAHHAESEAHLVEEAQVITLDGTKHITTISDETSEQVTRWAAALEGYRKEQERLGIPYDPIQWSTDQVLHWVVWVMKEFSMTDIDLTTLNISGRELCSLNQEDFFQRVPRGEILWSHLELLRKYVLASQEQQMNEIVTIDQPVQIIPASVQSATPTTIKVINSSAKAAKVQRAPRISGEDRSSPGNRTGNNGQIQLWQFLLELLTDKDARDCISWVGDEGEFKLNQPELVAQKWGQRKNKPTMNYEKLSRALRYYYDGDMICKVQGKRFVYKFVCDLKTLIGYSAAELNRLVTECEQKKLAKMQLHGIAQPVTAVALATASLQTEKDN
# How it was run: as §1
# [4] = target: T4, ERG (Homo sapiens, UniProt P11308 1-479); conditions: protein: recombinant; tags: N-terminal GST; dsDNA, one strand shown
# T4 sequence: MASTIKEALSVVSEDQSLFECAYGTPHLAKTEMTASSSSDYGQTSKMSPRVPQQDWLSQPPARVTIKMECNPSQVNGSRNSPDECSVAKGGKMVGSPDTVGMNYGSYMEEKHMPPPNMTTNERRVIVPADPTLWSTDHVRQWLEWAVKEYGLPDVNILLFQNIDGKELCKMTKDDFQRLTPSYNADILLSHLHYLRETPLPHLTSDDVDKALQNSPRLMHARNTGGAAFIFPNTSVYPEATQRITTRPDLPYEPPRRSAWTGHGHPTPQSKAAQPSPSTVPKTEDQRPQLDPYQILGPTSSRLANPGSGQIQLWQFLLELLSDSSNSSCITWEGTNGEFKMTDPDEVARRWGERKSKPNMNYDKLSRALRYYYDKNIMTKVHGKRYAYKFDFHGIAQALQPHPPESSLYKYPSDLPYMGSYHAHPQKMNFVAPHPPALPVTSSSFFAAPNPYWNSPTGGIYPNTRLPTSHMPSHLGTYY
# How it was run: as §1
# [5] = target: ELF1 (Homo sapiens, UniProt P32519 1-619); conditions: protein: recombinant; tags: N-terminal GST; dsDNA, one strand shown
# How it was run: as §1
# [6] = target: T5, EHF (Homo sapiens, UniProt Q9NZC4 1-300); conditions: protein: recombinant; tags: N-terminal GST; dsDNA, one strand shown
# T5 sequence: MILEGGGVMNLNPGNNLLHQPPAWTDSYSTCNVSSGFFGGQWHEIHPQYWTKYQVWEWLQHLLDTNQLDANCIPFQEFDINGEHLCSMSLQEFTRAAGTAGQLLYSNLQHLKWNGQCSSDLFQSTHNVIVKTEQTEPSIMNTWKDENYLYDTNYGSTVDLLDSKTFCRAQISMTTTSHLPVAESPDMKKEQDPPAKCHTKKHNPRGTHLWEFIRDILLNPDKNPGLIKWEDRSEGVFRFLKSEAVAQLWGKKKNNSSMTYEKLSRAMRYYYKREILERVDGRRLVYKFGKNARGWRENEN
# How it was run: as §1
# [7] = target: SPI1 (Homo sapiens, UniProt P17947 1-270); conditions: protein: recombinant; tags: N-terminal GST; dsDNA, one strand shown
# How it was run: as §1
# [8] = target: SPIB (Homo sapiens, UniProt Q01892 1-262); conditions: protein: recombinant; tags: N-terminal GST; dsDNA, one strand shown
# How it was run: as §1
# [9] = target: T6, FEV (Homo sapiens, UniProt Q99581 1-238); conditions: protein: recombinant; tags: N-terminal GST; dsDNA, one strand shown
# T6 sequence: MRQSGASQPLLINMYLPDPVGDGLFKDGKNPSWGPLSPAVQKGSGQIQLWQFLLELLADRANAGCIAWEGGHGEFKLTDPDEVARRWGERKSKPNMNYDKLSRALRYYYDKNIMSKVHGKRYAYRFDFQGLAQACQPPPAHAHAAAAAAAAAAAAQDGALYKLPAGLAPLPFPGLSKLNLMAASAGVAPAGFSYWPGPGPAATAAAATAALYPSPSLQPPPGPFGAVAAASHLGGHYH
# How it was run: as §1
# [10] = target: ETV5 (Homo sapiens, UniProt P41161 1-510); conditions: protein: recombinant; tags: N-terminal GST; dsDNA, one strand shown
# How it was run: as §1
# [11] = target: HSF1 (Homo sapiens, UniProt Q00613 1-529); conditions: protein: recombinant; tags: N-terminal GST; chain copies: 3; dsDNA, one strand shown
# How it was run: as §1
# [12] = target: T7, SPIC (Homo sapiens, UniProt Q8N5J4 1-248); conditions: protein: recombinant; tags: N-terminal GST; dsDNA, one strand shown
# T7 sequence: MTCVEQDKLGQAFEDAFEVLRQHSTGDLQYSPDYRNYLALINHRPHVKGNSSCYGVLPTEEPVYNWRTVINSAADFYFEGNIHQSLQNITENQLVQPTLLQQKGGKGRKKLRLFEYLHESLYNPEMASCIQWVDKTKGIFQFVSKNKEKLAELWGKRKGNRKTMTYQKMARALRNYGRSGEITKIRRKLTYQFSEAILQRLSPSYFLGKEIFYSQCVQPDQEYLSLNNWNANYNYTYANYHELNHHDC
# How it was run: as §1
# [13] = target: ELF4 (Homo sapiens, UniProt Q99607 1-663); conditions: protein: recombinant; tags: N-terminal GST; dsDNA, one strand shown
# How it was run: as §1
# [14] = target: T8, ELK4 (Homo sapiens, UniProt P28324-2 1-405); conditions: protein: recombinant; tags: N-terminal GST; dsDNA, one strand shown
# T8 sequence: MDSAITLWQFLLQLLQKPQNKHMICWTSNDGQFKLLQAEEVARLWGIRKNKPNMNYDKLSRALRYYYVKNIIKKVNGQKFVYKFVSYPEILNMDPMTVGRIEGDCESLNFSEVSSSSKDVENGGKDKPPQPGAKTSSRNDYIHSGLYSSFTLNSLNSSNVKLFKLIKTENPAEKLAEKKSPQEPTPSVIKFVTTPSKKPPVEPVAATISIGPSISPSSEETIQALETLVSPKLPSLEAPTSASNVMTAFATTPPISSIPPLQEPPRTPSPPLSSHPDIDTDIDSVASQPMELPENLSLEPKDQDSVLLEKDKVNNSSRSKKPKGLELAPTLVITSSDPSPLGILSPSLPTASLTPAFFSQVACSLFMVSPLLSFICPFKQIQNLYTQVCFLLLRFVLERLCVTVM
# How it was run: as §1
# [15] = target: T9, ETV2 (Homo sapiens, UniProt O00321 1-342); conditions: protein: recombinant; tags: N-terminal GST; dsDNA, one strand shown
# T9 sequence: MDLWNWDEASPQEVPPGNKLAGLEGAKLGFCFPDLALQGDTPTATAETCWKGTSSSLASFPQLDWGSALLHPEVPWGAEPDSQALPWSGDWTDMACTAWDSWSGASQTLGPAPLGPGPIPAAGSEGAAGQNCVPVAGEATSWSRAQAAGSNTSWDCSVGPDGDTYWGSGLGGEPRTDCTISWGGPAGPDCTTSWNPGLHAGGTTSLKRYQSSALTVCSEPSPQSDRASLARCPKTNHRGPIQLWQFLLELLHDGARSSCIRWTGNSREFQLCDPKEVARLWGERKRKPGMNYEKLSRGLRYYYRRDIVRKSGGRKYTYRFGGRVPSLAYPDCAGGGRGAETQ
# How it was run: as §1
# [16] = target: T10, ELF3 (Homo sapiens, UniProt P78545 1-371); conditions: protein: recombinant; tags: N-terminal GST; dsDNA, one strand shown
# T10 sequence: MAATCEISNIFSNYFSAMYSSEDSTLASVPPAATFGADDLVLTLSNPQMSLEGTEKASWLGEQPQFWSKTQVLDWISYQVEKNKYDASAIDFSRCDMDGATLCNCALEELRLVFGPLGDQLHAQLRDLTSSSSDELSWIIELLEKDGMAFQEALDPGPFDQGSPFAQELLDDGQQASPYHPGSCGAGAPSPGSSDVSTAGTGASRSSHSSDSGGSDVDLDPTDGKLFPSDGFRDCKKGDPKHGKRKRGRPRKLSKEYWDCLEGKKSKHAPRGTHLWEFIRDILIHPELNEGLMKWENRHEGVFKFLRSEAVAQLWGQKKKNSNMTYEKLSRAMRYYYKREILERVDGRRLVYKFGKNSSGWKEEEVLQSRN
# How it was run: as §1
# [17] = target: CRX (Homo sapiens, UniProt O43186 1-299); conditions: protein: recombinant; tags: N-terminal GST; dsDNA, one strand shown
# How it was run: as §1
# [18] = target: ETV1 (Homo sapiens, UniProt P50549 1-477); conditions: protein: recombinant; tags: N-terminal GST; dsDNA, one strand shown
# How it was run: as §1
# Chain of HSF1 (Q00613 whole entry): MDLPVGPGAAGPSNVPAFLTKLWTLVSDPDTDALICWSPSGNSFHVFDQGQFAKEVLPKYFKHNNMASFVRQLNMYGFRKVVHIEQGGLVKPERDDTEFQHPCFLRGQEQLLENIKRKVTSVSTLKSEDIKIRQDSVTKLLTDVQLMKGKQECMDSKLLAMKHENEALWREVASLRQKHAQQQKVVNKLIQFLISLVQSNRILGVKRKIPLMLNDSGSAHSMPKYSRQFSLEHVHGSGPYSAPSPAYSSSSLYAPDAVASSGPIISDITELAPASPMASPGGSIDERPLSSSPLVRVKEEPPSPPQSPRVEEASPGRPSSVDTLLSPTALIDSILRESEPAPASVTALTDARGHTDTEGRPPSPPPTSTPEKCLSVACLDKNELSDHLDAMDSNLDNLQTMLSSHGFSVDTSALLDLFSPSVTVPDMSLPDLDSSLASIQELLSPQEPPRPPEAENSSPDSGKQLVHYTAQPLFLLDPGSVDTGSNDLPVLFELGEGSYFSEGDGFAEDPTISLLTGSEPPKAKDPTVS
# Chain of ETV5 (P41161 whole entry): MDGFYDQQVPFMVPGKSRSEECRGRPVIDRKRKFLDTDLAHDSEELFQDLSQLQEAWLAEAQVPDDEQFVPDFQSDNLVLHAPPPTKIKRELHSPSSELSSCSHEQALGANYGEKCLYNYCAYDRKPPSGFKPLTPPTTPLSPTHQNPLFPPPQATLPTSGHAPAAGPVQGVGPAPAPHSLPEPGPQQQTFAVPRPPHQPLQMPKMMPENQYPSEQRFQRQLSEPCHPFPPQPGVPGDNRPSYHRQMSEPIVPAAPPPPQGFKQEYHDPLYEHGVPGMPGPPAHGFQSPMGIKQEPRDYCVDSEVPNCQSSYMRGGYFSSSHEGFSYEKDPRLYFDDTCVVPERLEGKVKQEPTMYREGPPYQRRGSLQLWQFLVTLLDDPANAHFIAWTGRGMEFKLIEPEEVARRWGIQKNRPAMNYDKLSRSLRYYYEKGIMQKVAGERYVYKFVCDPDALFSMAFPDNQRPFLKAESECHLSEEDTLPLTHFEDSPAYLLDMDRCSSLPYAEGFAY
# Chain of SPIB (Q01892 whole entry): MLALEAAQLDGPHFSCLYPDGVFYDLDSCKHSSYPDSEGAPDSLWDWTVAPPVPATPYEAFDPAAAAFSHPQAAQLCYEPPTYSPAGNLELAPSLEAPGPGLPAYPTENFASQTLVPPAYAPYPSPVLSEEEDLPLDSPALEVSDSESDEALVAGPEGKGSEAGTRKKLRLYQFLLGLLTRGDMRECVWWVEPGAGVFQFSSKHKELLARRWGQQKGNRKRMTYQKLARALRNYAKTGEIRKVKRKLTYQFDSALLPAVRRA
# Chain of CRX (O43186 whole entry): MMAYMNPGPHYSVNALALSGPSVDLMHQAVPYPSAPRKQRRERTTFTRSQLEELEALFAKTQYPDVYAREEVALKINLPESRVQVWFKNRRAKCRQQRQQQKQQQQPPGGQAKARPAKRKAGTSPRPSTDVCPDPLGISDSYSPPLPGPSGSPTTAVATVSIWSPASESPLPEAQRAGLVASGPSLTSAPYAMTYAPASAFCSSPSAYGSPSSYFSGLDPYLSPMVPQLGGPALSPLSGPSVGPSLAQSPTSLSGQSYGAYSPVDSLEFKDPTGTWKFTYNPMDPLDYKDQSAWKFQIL
# Chain of ETV1 (P50549 whole entry): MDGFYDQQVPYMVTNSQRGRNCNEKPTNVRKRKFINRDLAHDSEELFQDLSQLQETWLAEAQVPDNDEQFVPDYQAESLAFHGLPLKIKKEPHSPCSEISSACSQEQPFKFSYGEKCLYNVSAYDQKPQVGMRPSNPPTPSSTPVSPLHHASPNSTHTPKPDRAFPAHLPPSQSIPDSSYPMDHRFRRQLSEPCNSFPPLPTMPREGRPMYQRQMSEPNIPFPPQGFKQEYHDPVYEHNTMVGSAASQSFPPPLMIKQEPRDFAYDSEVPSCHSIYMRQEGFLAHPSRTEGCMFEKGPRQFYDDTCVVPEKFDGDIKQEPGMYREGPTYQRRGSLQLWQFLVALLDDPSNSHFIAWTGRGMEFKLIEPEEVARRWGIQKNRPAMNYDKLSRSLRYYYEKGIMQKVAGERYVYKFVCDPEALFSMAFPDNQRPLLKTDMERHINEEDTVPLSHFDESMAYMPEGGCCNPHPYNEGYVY
# Chain of ELF1 (P32519 whole entry): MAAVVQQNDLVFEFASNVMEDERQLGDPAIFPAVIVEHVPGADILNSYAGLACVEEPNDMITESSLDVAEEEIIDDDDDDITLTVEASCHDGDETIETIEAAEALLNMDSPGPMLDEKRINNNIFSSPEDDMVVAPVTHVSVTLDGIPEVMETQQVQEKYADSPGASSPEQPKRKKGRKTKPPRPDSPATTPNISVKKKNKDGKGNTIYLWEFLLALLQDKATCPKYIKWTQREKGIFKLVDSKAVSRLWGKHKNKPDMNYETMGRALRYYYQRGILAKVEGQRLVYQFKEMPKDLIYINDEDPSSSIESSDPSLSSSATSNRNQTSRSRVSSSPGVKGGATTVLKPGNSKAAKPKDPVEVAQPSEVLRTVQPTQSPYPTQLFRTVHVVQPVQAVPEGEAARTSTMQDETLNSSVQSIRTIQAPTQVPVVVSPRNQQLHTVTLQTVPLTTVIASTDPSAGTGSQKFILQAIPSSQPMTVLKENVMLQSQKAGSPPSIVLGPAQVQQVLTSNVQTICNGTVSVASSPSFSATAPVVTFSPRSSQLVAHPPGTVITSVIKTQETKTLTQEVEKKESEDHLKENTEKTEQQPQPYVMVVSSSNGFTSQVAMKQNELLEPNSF
# Chain of ELF4 (Q99607 whole entry): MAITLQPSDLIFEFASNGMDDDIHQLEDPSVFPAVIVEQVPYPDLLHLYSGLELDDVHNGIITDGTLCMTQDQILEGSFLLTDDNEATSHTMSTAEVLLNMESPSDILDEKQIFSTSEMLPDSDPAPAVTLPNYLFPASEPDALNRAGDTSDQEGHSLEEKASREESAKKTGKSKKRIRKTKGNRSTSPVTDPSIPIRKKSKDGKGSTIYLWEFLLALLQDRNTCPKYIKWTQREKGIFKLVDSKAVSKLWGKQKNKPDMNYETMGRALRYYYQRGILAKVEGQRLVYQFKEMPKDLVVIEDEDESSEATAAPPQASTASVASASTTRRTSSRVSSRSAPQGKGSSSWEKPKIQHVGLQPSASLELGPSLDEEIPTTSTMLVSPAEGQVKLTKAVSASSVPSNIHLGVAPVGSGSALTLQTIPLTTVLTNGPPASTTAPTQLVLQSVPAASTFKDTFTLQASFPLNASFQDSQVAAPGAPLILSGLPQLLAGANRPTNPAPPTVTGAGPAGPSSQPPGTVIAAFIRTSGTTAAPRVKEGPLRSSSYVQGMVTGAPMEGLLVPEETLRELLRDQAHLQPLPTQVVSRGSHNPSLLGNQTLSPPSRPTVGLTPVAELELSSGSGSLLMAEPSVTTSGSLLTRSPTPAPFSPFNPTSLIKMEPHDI
sequence,measurement,setting,value
GCTTAG,binding signal,[1],"1.14 fold enrichment (6-mer frequency, TF over GST control)"
same,binding signal,[2],"1.06 fold enrichment (6-mer frequency, TF over GST control)"
same,binding signal,[3],"1.19 fold enrichment (6-mer frequency, TF over GST control)"
same,binding signal,[4],"1.18 fold enrichment (6-mer frequency, TF over GST control)"
same,binding signal,[5],"1.15 fold enrichment (6-mer frequency, TF over GST control)"
same,binding signal,[6],"1.11 fold enrichment (6-mer frequency, TF over GST control)"
same,binding signal,[7],"1.1 fold enrichment (6-mer frequency, TF over GST control)"
same,binding signal,[8],"1.09 fold enrichment (6-mer frequency, TF over GST control)"
same,binding signal,[9],"1.08 fold enrichment (6-mer frequency, TF over GST control)"
same,binding signal,[10],"1.13 fold enrichment (6-mer frequency, TF over GST control)"
same,binding signal,[11],"1.78 fold enrichment (6-mer frequency, TF over GST control)"
same,binding signal,[12],"1.12 fold enrichment (6-mer frequency, TF over GST control)"
same,binding signal,[13],"1.1 fold enrichment (6-mer frequency, TF over GST control)"
same,binding signal,[14],"1.17 fold enrichment (6-mer frequency, TF over GST control)"
same,binding signal,[15],"1.08 fold enrichment (6-mer frequency, TF over GST control)"
same,binding signal,[16],"1.09 fold enrichment (6-mer frequency, TF over GST control)"
same,binding signal,[17],"2.49 fold enrichment (6-mer frequency, TF over GST control)"
same,binding signal,[18],"1.27 fold enrichment (6-mer frequency, TF over GST control)"
